Sfp PPTase inh = qHTS Assay for Inhibitors of Bacillus subtilis Sfp phosphopantetheinyl transferase (PPTase); Biochemical Sfp PPTase activity, qHTS; Potency, µM, for the others: largest response in the series, negative = inhibition, most hits filed as inhibitors; 4'-phosphopantetheinyl transferase ffp (Bacillus subtilis), Q9F4F7; 310,000 tested, 3.5% active;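 further: the enzyme is Sfp with the accession as filed and its product quenches rhodamine fluorescence; 0% = enzyme reaction without inhibitor and -100% = no enzyme wells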
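Compounds were incubated with enzyme (final 15 nM) for 15 min at room temperature before substrate addition started the reaction. Fluorescence at 525 nm excitation, 598 nm emission was recorded immediately and after 30 minutes.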
G9a inh = qHTS Assay for Inhibitors of Histone Lysine Methyltransferase G9a | Histone-lysine N-methyltransferase EHMT2 (Homo sapiens), Q96KQ7 | Potency, µM (series often up to 102 µM), inactives show at the highest dose activity, negative = inhibition, hits mostly inhibitors | 350,000 tested, 8.8% active | G9a H3K9 monomethylation, AlphaScreen, 2 h | AID 504332, 2011; further: on the % scale 0 is the no-effect control and ±100 the full control effect; nearly all actives have a fitted effect of over 75% in size
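Chemiluminescent proximity detection of H3K9 monomethylation, read after 10 min bead incubation in the dark. Reaction: 20 nM G9a, 500 nM biotin-H3K9 peptide, 20 uM SAM cofactor, 2 h, room temperature, following 15 min enzyme-compound preincubation.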
L3MBTL1 inh = qHTS Assay for the Inhibitors of L3MBTL1. Lethal(3)malignant brain tumor-like protein 1 (Homo sapiens), Q9Y468. Potency, µM (series often up to 57.1 µM), for the others: top-dose activity, negative = inhibition, most hits filed as inhibitors. AlphaScreen L3MBTL1–H3K9me1 peptide binding. 230,000 tested, 0.66% active; further: on the % scale 0 is the no-effect control and ±100 the full control effect; nearly all actives have a fitted effect of over 60% in size
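Read-out is AlphaScreen signal from streptavidin donor and nickel chelate acceptor beads (10 ug/mL final each) bridging L3MBTL1 (50 nM) and biotinylated K9-monomethylated H3(1-15) peptide (75 nM), after 30 min compound exposure at room temperature.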
BAZ2B inh = qHTS Assay for Inhibitors of BAZ2B | Bromodomain adjacent to zinc finger domain protein 2B (Homo sapiens), Q9UIF8 | AlphaScreen BAZ2B-H3K14Ac peptide displacement | Potency, µM (doses to about 114 µM), inactives show top-dose activity change, negative = inhibition, usual class: inhibitors | 360,000 tested, 4.4% active; further: on the % scale 0 is the no-effect control and ±100 the full control effect; nearly all actives have a fitted effect of over 60% in size
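Complex of BAZ2B and biotin-H3K14Ac (50 nM apiece) forms over 30 min at RT, then faces library compounds up to 110 uM for another 30 min; AlphaScreen beads added, 20 min dark incubation, luminescence read.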
JMJD2A Tudor = qHTS Assay for Inhibitors of JMJD2A-Tudor Domain. Lysine-specific demethylase 4A (Homo sapiens), O75164. AlphaScreen JMJD2A-Tudor / H3K4me3 peptide binding. Potency, µM (highest dose often 114 µM), for the others: at the highest dose activity change, negative = inhibition, most hits filed as inhibitors. 390,000 tested, 4.4% active; further: on the % scale 0 is the no-effect control and ±100 the full control effect; nearly all actives have a fitted effect of over 50% in size
HP1b binding inh = HTS for Inhibitors of HP1-beta Chromodomain Interactions with Methylated Histone Tails | Chromobox protein homolog 1 (Homo sapiens), P83916 | AlphaScreen HP1-beta / biotin-H3K9me3 peptide binding | Potency, µM (highest dose often 114 µM), for inactives: top-dose activity change, negative = inhibition, actives largely listed as inhibitors | 390,000 tested, 0.56% active | AID 540317, 2011; further: nearly all actives have a fitted effect of over 70% in size
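Compound inhibition of the preformed complex between 50 nM HP1-beta and 50 nM biotinylated H3K9me3 peptide was read by AlphaScreen. Buffer was PBS pH 7.4 with 0.01% Tween-20. Incubations ran 30 min at room temperature, with 10 ug/mL donor/acceptor beads.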
* marks the source's active call; other numbers are inactive results; [ ] = dose if it differs, or a comment. In the library only some 12% were active in any assay of this set; here they are far more common. The call rests on the fitted dose curve; in most records, active means well fitted curve in the direction sought with a large enough effect; inconclusive means small, poorly fitted or top-dose-only effect, or another doubt; inactive means no such curve, though single readings can be large; an effect the other way counts as inactive or inconclusive. Potency means the concentration at half of the fitted maximal effect.

For O=C(Cn1cc(COc2ccccc2[N+](=O)[O-])nn1)c1ccc(O)cc1 the results were JMJD2A Tudor inconclusive and HP1b binding inh 25%.
For CC(C)(C)c1ccc2c(c1)C(=O)c1ccccc1C2=O the results were Sfp PPTase inh -13%, G9a inh 35µM*, L3MBTL1 inh inconclusive, BAZ2B inh 32µM*, JMJD2A Tudor 45µM* and HP1b binding inh inconclusive.
O=C(CCCc1c[nH]c2ccccc12)Nc1ncccc1O was read as Sfp PPTase inh 1%, G9a inh 6%, BAZ2B inh 56µM*, JMJD2A Tudor -28% and HP1b binding inh 14%.
For Cc1nc(SCC(=O)Nc2ccccc2Cl)oc1C the results were Sfp PPTase inh 6%, G9a inh -29%, BAZ2B inh inconclusive, JMJD2A Tudor -10% and HP1b binding inh 2%.
CCN(CC)CCCN(C(=O)c1ccccc1F)c1nc(-c2ccc(OC)cc2)cs1 was read as Sfp PPTase inh -16%, L3MBTL1 inh -4%, BAZ2B inh inconclusive, JMJD2A Tudor inconclusive and HP1b binding inh 18%.
Screening CC(=O)Nc1sc(N/N=C\c2ccc(O)cc2)nc1-c1cccs1 returned Sfp PPTase inh inconclusive, G9a inh 32µM*, L3MBTL1 inh -4%, BAZ2B inh inconclusive, JMJD2A Tudor 40µM* and HP1b binding inh inconclusive.
Cc1ccccc1-c1nccc(NCc2cccnc2)n1 was read as Sfp PPTase inh -7% and G9a inh 1%[0.501 µM].
Screening CCc1nn(CCCC(=O)N2CCN(c3cccc(C)c3C)CC2)c(=O)c2cc3occc3n12 returned Sfp PPTase inh -9%, G9a inh 71µM*, BAZ2B inh inconclusive, JMJD2A Tudor -35% and HP1b binding inh -15%[57 µM].
`Nc1nonc1NC(=O)NN=C1CCCCC1` gave Sfp PPTase inh 35µM*, G9a inh 0%, L3MBTL1 inh 5%, BAZ2B inh -6%, JMJD2A Tudor inconclusive and HP1b binding inh 43%.
`COC(=O)c1ccc(C(NC(=O)OCc2ccccc2)/C(=C/[C@@H](C)C(=O)NCc2ccc(OC)c(O)c2)c2cccnc2)cc1` (stereo not given in full) gave Sfp PPTase inh -8%.
`Cc1ccc(N2CCN(S(=O)(=O)c3c(C)nc4scc(C)n4c3=O)CC2)c(C)c1` gave Sfp PPTase inh -21%, BAZ2B inh -10%, JMJD2A Tudor -17% and HP1b binding inh 25%.
c1ccc(Nc2cccc(Nc3ccccc3)n2)cc1 was read as Sfp PPTase inh -4%, G9a inh 7.9µM*, BAZ2B inh 45µM*, JMJD2A Tudor 56µM* and HP1b binding inh inconclusive.
For Cc1ccc(NC(=O)CS(=O)CC(=O)N(CC(=O)NC2CCCC2)c2cccc(C)c2C)cc1 (stereo not given) the results were Sfp PPTase inh 7%, G9a inh 1%[59 µM], L3MBTL1 inh -3%, BAZ2B inh 19%, JMJD2A Tudor -19% and HP1b binding inh 28%.
For CNc1nc(OC)nc(N(C#N)CN2C(=O)c3ccccc3S2(=O)=O)n1 the results were Sfp PPTase inh -14%, G9a inh inconclusive, L3MBTL1 inh inconclusive, BAZ2B inh 5%, JMJD2A Tudor -5%[11.4 µM] and HP1b binding inh -1%.
`O=C1CSC(=S)N1/N=C/c1cccc(C(F)(F)F)c1` gave Sfp PPTase inh 7%, G9a inh inconclusive, BAZ2B inh -14%, JMJD2A Tudor inconclusive and HP1b binding inh -9%.

Source: PubChem BioAssay (National Center for Advancing Translational Sciences (NCATS))
